Experimental data reported in ChEMBL document CHEMBL3988442, “University of Dundee, Small-Polar-MMV Screening Library” (2021).
Hit rate of the full screen: of about 85,000 compounds, about 440 (0.52%) showed an effect of 50% or more. Shown is part of a subset that was picked to be rich in strong results.

Assay: In vitro enzyme assay to detect hydrolysis of chlorophenol red-beta-D-[…] directly proportional to the number of Toxoplasma stably expressing beta-galactosidase
Format: functional, organism-based, Toxoplasma gondii
Set-up: scale not given: in the data most compounds retested in dose-response had high values

NCc1ccc(OCC(F)F)cc1
Percent Effect (50 µM): -2.459%

CCCn1ccc(NC(=O)NC(C)C)n1
Percent Effect (50 µM): -36%

CCC(=O)c1cccc(OC)n1
Percent Effect (50 µM): 98.31%

CCn1cc(CN(C)S(=O)(=O)c2cnn(C)c2)cn1
Percent Effect (10 µM): 10.44%

O=C(NCC1(O)CCNC1)c1ccc(F)c(O)c1 (stereo not given)
Percent Effect (50 µM): -8.112%

CC(C)COC1CCN(S(=O)(=O)N2CCCC2)CC1
Percent Effect (50 µM): 99.18%

O=C1CCCN1CCCNS(=O)(=O)c1ccc(Br)s1
Percent Effect (50 µM): -1.058%

CCCC(=O)N(C)Cc1cccc(OC(C)C)c1
Percent Effect (10 µM): 0.05359%

CNc1cc(-c2cccc(OC)c2OC)nc(N)n1
Percent Effect (50 µM): 50.78%

Cc1cccc(NS(=O)(=O)c2cc(C(=O)O)oc2C)c1
Percent Effect (10 µM): -16.73%

CN(C)c1cc(CNC(=O)c2nccnc2N)ccn1
Percent Effect (50 µM): 58.76%

O=C(Cc1cccs1)N1CCNCC1
Percent Effect (50 µM): 1.272%

Cc1noc(CCCNC(=O)CNC(=O)c2cc3ccccc3[nH]2)n1
Percent Effect (10 µM): 4.234%

NCc1ccccc1OC(F)(F)F
Percent Effect (50 µM): 14.39%

COc1ccc(CN(C)C(=O)CCNC(C)=O)cc1F
Percent Effect (50 µM): -5.409%

c1ccc(COCCc2noc(C3CNC3)n2)cc1
Percent Effect (50 µM): 62.37%

COC(=O)C(C)SCc1noc(C2CC2)n1 (stereo not given)
Percent Effect (50 µM): 1.688%

CC(=O)Nc1ccc(-n2cncn2)nc1
Percent Effect (50 µM): -6.105%

N#CC1CCN(C(=O)c2ccc(SCCO)cc2)CC1
Percent Effect (50 µM): -14.8%

O=C1CC[C@@H](CO)N1
Percent Effect (50 µM): -0.2195%

OCC1COCCN(Cc2ccc(C(F)(F)F)nc2)C1 (stereo not given)
Percent Effect (50 µM): 17.84%

Cc1nnc2n1N=C(c1ccccc1)CS2
Percent Effect (50 µM): 84.29%

O=C(Nc1ccncc1)NC1CCN(c2ccccc2OC(F)F)C1 (stereo not given)
Percent Effect (10 µM): 74.41%

Cc1ccc(-c2cc(C(=O)NCCN3CCOCC3)n[nH]2)s1
Percent Effect (10 µM): 27.02%

COCCC1(CN2CCC(C(N)=O)C2)CCC1 (stereo not given)
Percent Effect (50 µM): 68.22%

Nc1nc2c(c(NCc3ccncc3)n1)CCCC2
Percent Effect (10 µM): 12.09%

NS(=O)(=O)c1cccnc1NC1CCc2ccccc21 (stereo not given)
Percent Effect (50 µM): 16.24%

COc1ccc(OCCc2sc(C3(O)CCCNCC3)nc2C)cc1.Cl (stereo not given)
Percent Effect (10 µM): 31.45%

Cc1n[nH]c(SCCNC(=O)CC2C=CS(=O)(=O)C2)n1 (stereo not given)
Percent Effect (50 µM): 9.381%

Nc1cccnc1NCc1cccnc1
Percent Effect (50 µM): 56.86%

O=C(CCN1C(=O)CCC1=O)Nc1ccc(F)cc1
Percent Effect (50 µM): 6.107%

O=C(NCCN1CCOCC1)c1cc(-c2ccccc2Cl)[nH]n1
Percent Effect (10 µM): -1.617%

CCCc1nc2c(c(C)c(C)n2Cc2cccnc2)c(N)c1CC
Percent Effect (10 µM): 33.67%

CCC(N)c1cccc(OC)n1 (stereo not given)
Percent Effect (50 µM): -11.92%

CNS(=O)(=O)c1ccc(C(=O)NCC(C)(C)N(C)C)o1
Percent Effect (50 µM): -2.111%

Cc1cc(C)n(CC2CN(CC3CCCC3)CCO2)n1 (stereo not given)
Percent Effect (10 µM): -2.525%

O=C(NCC1CCN(C2CC2)C1)c1ccccc1F (stereo not given)
Percent Effect (50 µM): 13.84%

COc1ccc(NC(=O)Cn2nc(C)c(C(C)=O)c2C)cc1
Percent Effect (10 µM): 89.45%

CCNc1ncc2c(n1)CN(c1ccc(OC(F)(F)F)cc1)C2=O
Percent Effect (10 µM): 64.71%

Cc1ccc(-c2[nH]c3ccccc3c2C(=O)O)c(C)c1
Percent Effect (10 µM): -0.6823%

NCc1nc(-c2ccccn2)no1
Percent Effect (50 µM): -15.18%

Cl.c1csc(-c2noc(C3CNC3)n2)c1
Percent Effect (10 µM): 42.66%

NC1CCN(C(=O)C2CCCC2)C1 (stereo not given)
Percent Effect (50 µM): 2.86%

Cc1ccc(C2COCCN2)o1 (stereo not given)
Percent Effect (50 µM): 3.644%

Cn1cc(N2CC3(COCCN(Cc4nccs4)C3)OCC2=O)cn1.O=C(O)C(F)(F)F (stereo not given)
Percent Effect (10 µM): 3.864%

CCc1ccc(CN2CCCn3c(nc(Cn4ccnc4)cc3=O)C2)o1.O=C(O)C(F)(F)F.O=C(O)C(F)(F)F
Percent Effect (10 µM): 1.534%

COc1ccc2[nH]cc(-c3ccnc(N4CCC(C)CC4)n3)c2c1
Percent Effect (10 µM): 11.49%

CC(CO)CNC(=O)c1cnc(OC(C)C)c(Cl)c1 (stereo not given)
Percent Effect (50 µM): 9.037%

O=C(NCCO)c1nnsc1-c1ccc(Cl)cc1
Percent Effect (50 µM): -1.39%

CN1CCC(c2n[nH]cc2-c2ccnc(N)c2)C1 (stereo not given)
Percent Effect (10 µM): -7.314%

COCC(=O)N1CCCN(Cc2cnn(C)c2)CC1
Percent Effect (50 µM): 1.219%

CCn1ccnc1C(C)N (stereo not given)
Percent Effect (50 µM): 1.366%

CN(C)CCNCCC(c1ccccc1)C1CCOC(C)(C)C1.O=C(O)C(=O)O (stereo not given)
Percent Effect (10 µM): -5.061%

Cc1nn(C)c2c(=O)n(C(C)C)c(NCC3CCCO3)nc12 (stereo not given)
Percent Effect (10 µM): 6.206%

Cc1cccc(NCC2CCN(CCC(N)=O)C2)n1 (stereo not given)
Percent Effect (50 µM): 2.724%

CNc1cccc2cccnc12
Percent Effect (50 µM): -1.4%

Cc1ccc(O)c(CN(CCCn2ccnc2)Cc2ccc(C)s2)c1.O=C(O)CC(O)(CC(=O)O)C(=O)O
Percent Effect (10 µM): 4.169%

Cc1cccc(OCCN2CCN(Cc3noc(C)n3)CC2)c1
Percent Effect (10 µM): -13.55%

COc1cccc2c1OCC(CNS(C)(=O)=O)C2 (stereo not given)
Percent Effect (50 µM): 14.05%

NCC(=O)Nc1cc(C(F)(F)F)c[nH]c1=O
Percent Effect (50 µM): -2.166%

CNC(=O)CN(C)C(=O)Cc1c[nH]c2ccccc12
Percent Effect (50 µM): 2.87%

N#Cc1c(Cl)nsc1NCc1cccnc1OC1CCCC1
Percent Effect (10 µM): 78.06%

CCCS(=O)(=O)N1CCC(NC(=O)c2cc3ccccc3s2)CC1
Percent Effect (10 µM): 4.884%

CNC(=O)N1CCCCCC1c1ccncc1 (stereo not given)
Percent Effect (50 µM): 14.5%

Cc1nc(C)c(C(=O)N2CCCC3(CCOC3)C2)s1 (stereo not given)
Percent Effect (50 µM): -1.962%

O=C(NCc1ccnc(NC2CC2)c1)C1CCCCC1
Percent Effect (50 µM): 17%

CCN1CCC(CNC(=O)c2nc(C)c[nH]2)CC1
Percent Effect (50 µM): -1.833%

CC(C)Nc1cc(-c2c[nH]nc2C2CCN(C(=O)C3CCC3)C2)ccn1 (stereo not given)
Percent Effect (10 µM): 95.4%

Cn1nnc2c1C(COCC1CC1)CN(C(=O)Cc1ccsc1)C2 (stereo not given)
Percent Effect (10 µM): -4.213%

CC(C)(C)c1cc(NC(=O)CN2CCC(O)CC2)on1
Percent Effect (50 µM): -5.429%

Cc1ccc(CN(CCCn2ccnc2)Cc2c[nH]nc2C(C)(C)C)s1.O=C(O)CC(O)(CC(=O)O)C(=O)O
Percent Effect (10 µM): -5.969%

NC1CCN(c2ccccc2F)CC1
Percent Effect (50 µM): -9.36%

OC1CCN(c2ccnc(NCCc3ccccc3Cl)n2)C1 (stereo not given)
Percent Effect (10 µM): 73.82%

CC1(C)CC(=O)CN1C(=O)c1cc(Cl)c2c(c1)OCO2
Percent Effect (50 µM): 7.211%

Cc1ccc2c(c1)C(=O)NCC2
Percent Effect (50 µM): -9.759%

N#CCCNC(=O)CN1CCCCC1
Percent Effect (50 µM): -2.214%

CN1N=C(C(=O)NC2CCCc3occc32)CCC1=O (stereo not given)
Percent Effect (50 µM): 1.103%

CC1Cc2cc(CO)ccc2O1 (stereo not given)
Percent Effect (50 µM): -10.07%

CCC(Nc1cccc(OCC(F)(F)F)c1)C(N)=O (stereo not given)
Percent Effect (50 µM): -6.008%

COCC(=O)NCc1nn(CCN2CCCC2)c(=O)c2ccccc12
Percent Effect (10 µM): 94.96%
